Screening data deposited in PubChem by National Center for Advancing Translational Sciences (NCATS).
Gal4-VP16 FLuc = counter-screen for ROR gamma inhibitors: Gal4-VP16 reporter; Drosophila S2 Gal4-VP16 UAS-luciferase, luminescence, 20 h; Potency, µM (titrated, usually from 53.6 µM), most hits filed as inhibitors; hit rate 3.5% among 310,000;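 further: Gal4-VP16 expression switched on by copper sulfate through the metallothionein promoter; nearly all actives have a fitted effect of over 50% in size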
KinaseGlo FLuc = Kinase-Glo luciferase inhibition (counter-screen) | Q27757 | Kinase-Glo luciferase, ATP luminescence, 8 min | Potency, µM (doses to about 38.3 µM), most hits filed as inhibitors | hit rate 0.28% among 200,000 | AID 1379; further: nearly all actives have a fitted effect of over 60% in size
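Inhibition of Kinase-Glo luciferase light generation was assessed at 10 uM ATP in pH 7.2 imidazole buffer, with luminescence measured after eight minutes at ambient temperature.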
RORg inh = ROR gamma (mouse) transcription inhibition; P51450; Drosophila S2 Gal4-RORgamma UAS-luciferase reporter, 20 h; hit rate 5.4% among 310,000; Potency, µM (doses to about 53.6 µM), actives largely listed as inhibitors; AID 2551; further: nearly all actives have a fitted effect of over 60% in size
Target sequence (P51450 whole entry, looked up, the tested form may be a part): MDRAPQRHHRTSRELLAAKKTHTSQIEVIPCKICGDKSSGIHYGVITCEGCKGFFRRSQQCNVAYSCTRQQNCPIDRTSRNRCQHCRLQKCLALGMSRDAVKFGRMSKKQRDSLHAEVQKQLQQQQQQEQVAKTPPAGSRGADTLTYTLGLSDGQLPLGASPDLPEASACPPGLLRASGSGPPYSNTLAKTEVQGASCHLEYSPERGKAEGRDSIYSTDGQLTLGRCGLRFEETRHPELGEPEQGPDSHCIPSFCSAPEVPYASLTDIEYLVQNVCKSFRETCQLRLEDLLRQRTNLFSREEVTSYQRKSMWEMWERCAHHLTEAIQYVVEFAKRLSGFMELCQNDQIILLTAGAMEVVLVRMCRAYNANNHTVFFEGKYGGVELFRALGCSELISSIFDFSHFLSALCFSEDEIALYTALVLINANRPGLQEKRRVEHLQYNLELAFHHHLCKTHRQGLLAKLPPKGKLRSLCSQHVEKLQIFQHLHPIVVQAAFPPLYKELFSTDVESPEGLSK
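Read-out: Photinus luciferase luminescence; inhibitors lower reporter signal. Insect Schneider cells with Gal4-ROR gamma fusion under metallothionein promoter, UAS reporter; 700 uM final copper sulfate induction, 20 hr, ambient temperature.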
Numbers stand for hits; . = inactive; ? = inconclusive; / = no result given; [ ] = another dose, or the depositor's remark. An excerpt weighted towards active compounds, which were near 6.2% of everything screened. The call rests on the fitted dose curve; in most records, active means well fitted curve in the direction sought with a large enough effect; inconclusive means small, poorly fitted or top-dose-only effect, or another doubt; inactive means no such curve, though single readings can be large; an effect the other way counts as inactive or inconclusive.

SMILES	Gal4-VP16 FLuc	KinaseGlo FLuc	RORg inh
CC(=O)Nc1sc(N/N=C/c2ccc(O)cc2)nc1-c1ccc(C)cc1	.	/	.
COc1cc(OC)c(-n2cc(-c3ccc(OC)c(OC)c3)[nH]c2=S)cc1Cl	15.8µM	/	7.94µM
COc1ccc(NC2=C(NC(C)=O)C(=O)c3ccccc3C2=O)cc1	.	/	.
Cc1cc(C)cc(OCC(=O)Nc2cccc(C(=O)O)c2)c1	.	.	.
COc1ccccc1CN1CCC(n2nccc2NC(=O)CCCc2ccccc2)CC1	.	/	.
COc1cc(/C=N/NC(=O)c2ccccc2)ccc1O	.	.	.
CC(C)(C)c1ccc(C(=O)NNC(=S)NC(=O)c2cccnc2)cc1	?	/	2.8µM
CCn1ccnc1CN1CCc2c([nH]c3ccccc23)C1C1CCCCC1 (stereo unspecified)	?	.	13µM
CC(=O)c1ccc(NC(=S)N2CCCC(C(F)(F)F)C2)cc1 (stereo unspecified)	.	.	.
CC(C)=CCCC(C)C1CC[C@@]2(C)C3=C(CC[C@@]12C)C1(C)CCC(O)C(C)(C)C1CC3 (stereo partly specified)	.	.	.
Cn1cc(C(=O)c2ccc(Cl)cc2Cl)cc1C(=O)N/N=C(\N)COc1ccc(Cl)cc1	3.5µM	/	1.4µM
CCCCNC(=S)N/N=C/c1ccc(OCC(=O)Nc2c(C)cc(C)cc2C)c(OC)c1	5.01µM	.	?
Cc1cc(C)nc(N/N=C/C=C/c2ccccc2)n1	7.9µM	.	1.3µM
COc1cc(CN(C)CC(=O)c2[nH]c(C)c(C(C)=O)c2C)ccc1OC(F)F	2.82µM	.	.
Cc1nc(-c2ccccn2)nc(SCC(=O)N2CCOCC2)c1Cl	.	/	.
CC(C)(C)c1ccc(S(=O)(=O)NCc2ccccn2)cc1	?	/	.
COc1cccc(/C=N/Nc2nc(-c3cccnc3)nc3ccccc23)c1	.	/	?
COC(=O)N1CCC2(CC1)CN(C(c1ccccc1)c1ccccc1)C2	.	.	.
CCCCCCOC(=O)c1cccnc1	.	/	.[10 µM]
O=C(c1cc2nc(-c3ccc(Cl)cc3)cc(C(F)(F)F)n2n1)N1CCOCC1	.	.	.
Cc1ccc([N+](=O)[O-])cc1N=C(c1cccc(Br)c1)N1CCOCC1	.	.	?
Cc1cccc(-n2ncc(C(=O)NC3CCCC3)c2C2CCN(C(=O)OC(C)(C)C)CC2)c1	.	/	.
Cn1nc(C(=O)NCCCN2CCCCC2)c2c1-c1ccccc1SC2	.	/	.
C=CCNC(=S)Nc1ccc2nsnc2c1	.	.	.
Cn1c(=O)c2cnc(-c3ccc(C(F)(F)F)cc3)nc2n(C)c1=O	.	/	.
SMILES	Gal4-VP16 FLuc	KinaseGlo FLuc	RORg inh
Cc1cc(C)nc(NC(=O)c2cccs2)c1	?	/	.
COC(=O)C1=NN(C(=O)c2ccc(C)cc2)C(O)(c2ccc(Cl)cc2)C1 (stereo unspecified)	.	.	.
CC(=O)Nc1ccc2c(c1)nc(C)n2Cc1ccccc1	.	/	.
C/C(=N\NC(=O)CCc1ccc(S(=O)(=O)N2CCOCC2)cc1)c1ccc(Br)cc1	.	.	.
Fc1ccc(NCc2cn3ccccc3n2)cc1	?	11.2µM	.
Cc1ccc(NC(=S)NC2CC3CCCC(C2)N3Cc2ccco2)cc1 (stereo unspecified)	.	.	.
CN1CCN(c2ccc(NC(=O)CSc3nnnn3-c3ccccc3F)cc2)CC1	.	/	.
COC(=O)CCC(=O)N1CCCC(CO)(Cc2ccccc2F)C1 (stereo unspecified)	.	/	.
CC1CCC(CN2C(Nc3ccccc3)=NC[C@@H]2C)CC1 (stereo partly specified)	.	/	.
CC(=O)SC(C[N+](=O)[O-])c1cn(C(C)=O)c2ccccc12 (stereo unspecified)	?	/	11µM
CCCc1cc(C(=O)N/N=C/c2ccc(C)o2)c2ccccc2n1	.	.	10µM
CC(CCC(=O)O)C1CCC2C3CC[C@H]4CC(O)CC[C@@]4(C)C3C=C[C@]12C (stereo partly specified)	.	.	.
CC1CCCC(C)N1S(=O)(=O)c1ccc(Cl)cc1 (stereo unspecified)	.	/	.
C/C(Cn1nnc([N+](=O)[O-])n1)=N\NC(=O)c1ccccc1Cl	?	.	?
CCCCC(=O)NCc1ccc2c(c1)cc(C)n2C	.	.	.
Cc1ccc(C(=O)Nc2cnc3sc(C)nn3c2=O)cc1	.	.	.
CCCCCCn1ccc(=N)cc1	7.1µM	.	.
O=[N+]([O-])c1cc([N+](=O)[O-])c2c(=Nc3ccccc3)n(-c3ccccc3)n(O)c2c1	?	.	13µM
O=C(/C=C/c1ccc([N+](=O)[O-])cc1)c1cccnc1	22.4µM	.	?
COc1cc(NC(=O)c2cc(C(C)C)on2)c(OC)cc1Cl	.	.	.
Cc1ccc(NC2=C(Cl)C(=O)OC2OC(=O)c2ccco2)cc1C (stereo unspecified)	?	.	.
COc1cccc(NC(=O)c2ncc(Cl)c(Cl)c2Cl)c1	?	?	.
O=C(O)[C@H]1NCCC[C@H]1C(=O)O	/	.	/
Cc1ccnc(Nc2nc(-c3ccc(Cl)cc3)cs2)c1	?	/	.
COc1ccc(/C=N/NC(=O)C2C3CCCCC32C)cc1OC (stereo unspecified)	.	.	.
SMILES	Gal4-VP16 FLuc	KinaseGlo FLuc	RORg inh
C=CCN1C(=O)/C(=c2\sc3nc(=O)c(Cc4ccccc4)nn3c2=O)c2ccccc21	?	/	11µM
Cc1ccc(-n2c(-c3cccnc3)n[nH]c2=S)c(C)c1	?	.	?
CC(=O)Cn1ncc(Br)c(Br)c1=O	.[10 µM]	.	11.2µM
Cc1ccc(NC(=S)NNC(=O)Cn2nc([N+](=O)[O-])cc2C)cc1	.	.	.
Cc1cc(-c2csc(Nc3ccccn3)n2)ccc1F	?	/	1µM
Cc1ccc(S(=O)(=O)Nc2cccc3ncccc23)s1	0.56µM	.	0.28µM
CCOC(=O)C1(CCOc2ccccc2)CCN(Cc2ccncc2)CC1	.	.	.
O=C(/C=C/c1ccc2c(c1)OCO2)c1cccnc1	.	/	?
CCOC(=O)C(=Cc1ccc(F)cc1)C(=O)OCC	?	.	10µM
O=C(Nc1nc2ccccc2s1)NC1CCCCC1	.	.	13µM
S=C(Nc1ccc(Oc2ccc(NC(=S)NC3CCCCC3)cc2)cc1)NC1CCCCC1	?	.	1µM
COc1ccc(CN(Cc2nc3ccccc3c(=O)[nH]2)C(=O)c2ccco2)cc1	.	/	?
COc1ccc(S(=O)(=O)Nc2ccccc2C(=O)O)cc1	/	.	/
Cc1c(C(=O)Nc2nonc2-c2ccc(F)cc2)oc2ccc(F)cc12	?	/	8.9µM
Cc1cccc(OCCOC(=O)c2c(-c3ccccc3)noc2C)c1	.	/	?
